GC-A act – GC-A stimulated cGMP production enhancers – HEK293 GC-A cells, cGMP TR-FRET, EC30 ANP, primary screen. activation, % at 10 µM. 0% at EC30 ANP, 100% saturating ANP. 370,000 tested, 0.14% active; in the data active = activation above about 40%
proKLK7 act – proKLK7 zymogen activators, primary screen, biochemical, fluorescence intensity; purified proKLK7, EDANS-DABCYL substrate fluorescence; 100% is mature enzyme control, 0% vehicle; activation, % at 7 µM; 370,000 tested, 0.9% active;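 active = activation above the mean of all tested compounds plus 3 SD, computed per campaign excluding outliers beyond control limits, cut at about 13% in these data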
GC-B act – human GC-B receptor activators, primary screen, HEK293 GC-B cells, cGMP TR-FRET, EC30 CNP; 0% at EC30 CNP, 100% saturating CNP; activation, % at 10 µM; 370,000 tested, 0.11% active;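 active = activation at 10 µM reaching about 35% in either raw or pattern-adjusted values, limit read from the data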
Target sequence (P20594 whole entry, looked up): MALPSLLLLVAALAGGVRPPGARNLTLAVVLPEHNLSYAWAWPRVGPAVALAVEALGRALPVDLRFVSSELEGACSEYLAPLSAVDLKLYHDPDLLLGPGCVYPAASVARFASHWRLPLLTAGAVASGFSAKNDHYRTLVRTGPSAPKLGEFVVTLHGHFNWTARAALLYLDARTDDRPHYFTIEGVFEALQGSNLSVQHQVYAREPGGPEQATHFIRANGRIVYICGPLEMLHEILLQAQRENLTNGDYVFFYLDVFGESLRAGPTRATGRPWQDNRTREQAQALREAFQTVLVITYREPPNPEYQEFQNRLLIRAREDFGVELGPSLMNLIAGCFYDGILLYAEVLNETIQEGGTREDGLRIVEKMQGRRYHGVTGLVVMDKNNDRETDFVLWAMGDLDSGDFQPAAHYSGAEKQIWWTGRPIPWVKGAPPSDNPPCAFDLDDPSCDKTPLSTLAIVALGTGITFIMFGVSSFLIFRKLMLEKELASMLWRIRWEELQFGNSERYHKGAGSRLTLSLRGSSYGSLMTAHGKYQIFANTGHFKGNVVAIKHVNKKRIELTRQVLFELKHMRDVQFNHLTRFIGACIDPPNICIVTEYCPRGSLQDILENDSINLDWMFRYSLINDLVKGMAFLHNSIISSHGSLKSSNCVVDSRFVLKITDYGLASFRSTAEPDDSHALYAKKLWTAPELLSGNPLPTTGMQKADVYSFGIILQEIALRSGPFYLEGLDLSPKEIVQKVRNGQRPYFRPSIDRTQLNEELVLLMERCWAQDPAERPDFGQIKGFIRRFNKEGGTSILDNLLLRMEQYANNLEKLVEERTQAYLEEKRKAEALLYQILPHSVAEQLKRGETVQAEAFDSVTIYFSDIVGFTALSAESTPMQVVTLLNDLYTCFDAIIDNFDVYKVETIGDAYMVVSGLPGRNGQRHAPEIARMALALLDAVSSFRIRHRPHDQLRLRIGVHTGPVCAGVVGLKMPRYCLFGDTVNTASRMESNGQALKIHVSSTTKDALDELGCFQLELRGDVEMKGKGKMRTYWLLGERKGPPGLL
HIF act – HIF pathway transcriptional activators, primary screen, cell-based, U2OS HRE-luciferase, luminescence; AID 1910, 2009; activation, % at 7.5 µM (by protocol); U2OS HRE-luciferase reporter; normalized: DMSO 0%, desferrioxamine 100%; 300,000 tested, 0.32% active;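 active = mean activation of at least 10% of the iron chelator positive control signal, with at least half of replicates also reaching 10%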
proKLK7 act conf – proKLK7 zymogen activators, confirmation, biochemical, fluorescence intensity, triplicate; shares compounds with proKLK7 act; purified proKLK7, EDANS-DABCYL substrate fluorescence; scaled: vehicle 0, mature enzyme 100; activation, % at 7 µM; 3,200 tested, 68% active;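 active = activation, as change over the incubation, above the mean of all tested compounds plus 3 SD, cut at about 13% in these data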
EDANS interfere – EDANS-DABCYL substrate optical interference, artefact control for kallikrein-7 zymogen activator project, biochemical, fluorescence intensity, high throughput. 3,200 tested, 80% active. activation, % at 7 µM. no enzyme, 4 h; solvent 0%, active enzyme control 100%. AID 686952, 2013. shares compounds with proKLK7 act;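 active = activation above the all-compound mean plus 3 SD, ignoring values outside control-based bounds, cut at about 4.8% in these data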;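 also: value is the 4 h activation minus the activation read at time zero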
K7 EDANS ctr – optically interferes with EDANS-DABCYL fluorescence, kallikrein-7 activator counter-screen. EDANS-DABCYL peptide fluorescence interference, no enzyme. EC50, µM. AID 720493. 250 tested, 20% active. shares compounds with proKLK7 act;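 active = compounds that raise the fluorescence signal in this interference counterscreen, with EC50 at or below 10 µM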;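 also: intact quenched peptide substrate alone read at 355 nm excitation and 520 nm emission; signal is fluorescence gain from T0 to T4 after four hours at room temperature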
Numbers stand for hits. Hits are enriched below; roughly 1.3% of the tested compounds scored in any of these assays.

Results for Cc1nc2ccccn2c1C(O)(c1ccccc1)c1ccccc1 ?
GC-A act: inactive; GC-B act: inactive

Results for CCOC(=O)Nc1ccc2c(CN3C(=O)NC4(CCCC4)C3=O)cc(=O)oc2c1 ?
GC-A act: inactive; proKLK7 act: inactive; GC-B act: inactive

Results for COC(=O)c1cc(C)oc1C ?
GC-A act: inactive; proKLK7 act: inactive; GC-B act: inactive

What do the screens show for `Cc1ccn2c(NC(C)(C)C)c(-c3cccs3)nc2c1`?
GC-A act: inactive; proKLK7 act: inactive; GC-B act: inactive; HIF act: inactive

Results for CC1CCC2(CCC(=O)N2CCCOC(=O)Nc2cccc(C(F)(F)F)c2)CC1 (stereo not given) ?
GC-A act: inactive; proKLK7 act: inactive; GC-B act: inactive

What do the screens show for `Cc1cc(=O)[nH]c(SCc2nc3ncccn3c2Br)n1`?
GC-A act: inactive; proKLK7 act: 29.4; GC-B act: inactive; HIF act: inactive; proKLK7 act conf: inactive; EDANS interfere: 15.1

Results for COc1ccc(-c2cc(C(=O)O)c3sc(N4CCCCC4)nc3n2)cc1OC ?
GC-A act: inactive; proKLK7 act: inactive; GC-B act: inactive; HIF act: inactive

What do the screens show for `CCN(CC)C(=O)[C@H]1C[C@H](CC(=O)NCCc2ccccn2)C(=O)N2CCc3c([nH]c4cc(-c5ccco5)ccc34)[C@]12C`?
GC-A act: inactive; proKLK7 act: 147.2; GC-B act: inactive; proKLK7 act conf: 64.4; EDANS interfere: 78.9

What do the screens show for `Nc1nc2ncccn2c1-c1ccc(F)c(F)c1`?
GC-A act: inactive; proKLK7 act: 22; GC-B act: inactive; proKLK7 act conf: 24; EDANS interfere: 19; K7 EDANS ctr: inactive

How did Cc1cc(/C=C(\C#N)C(=O)Nc2ccccc2F)c(C)[nH]1 do in these assays?
GC-A act: inactive; proKLK7 act: 32.3; GC-B act: inactive; HIF act: inactive; proKLK7 act conf: inactive; EDANS interfere: 6.9

Results for CCCN1CCN(C(=O)c2cc3c(s2)-c2ccccc2OC3)CC1 ?
GC-A act: inactive; proKLK7 act: 66.5; GC-B act: inactive; HIF act: inactive; proKLK7 act conf: inactive; EDANS interfere: 83.7

Results for COc1cccc(N2CCN(C(=O)c3cc4c(s3)-c3ccccc3OC4)CC2)c1 ?
GC-A act: inactive; proKLK7 act: 24.3; GC-B act: inactive; HIF act: inactive; proKLK7 act conf: inactive; EDANS interfere: 21.2

Results for COC(=O)CSc1nc2ccccn2c(=O)c1C=O ?
GC-A act: inactive; proKLK7 act: 58.7; GC-B act: inactive; HIF act: inactive; proKLK7 act conf: 77.3; EDANS interfere: 69.3

Results for CCOC(=O)COc1ccc2c(c1)C(=O)CC1(CCCCC1)O2 ?
GC-A act: inactive; proKLK7 act: 23.6; GC-B act: inactive; HIF act: inactive; proKLK7 act conf: 13.5; EDANS interfere: 10.3; K7 EDANS ctr: inactive

Results for Cc1ccc(/C(N)=N/OC(=O)Cc2cccs2)cc1 ?
GC-A act: inactive; proKLK7 act: inactive; GC-B act: inactive; HIF act: inactive

Results for CCNC(=O)Nc1ccc2c(c1)c(=O)n(C)n2CC=C(C)C ?
GC-A act: inactive; proKLK7 act: 40; GC-B act: inactive; proKLK7 act conf: 33; EDANS interfere: 31

Bioassay records (PubChem BioAssay)
